# Bioassay records: PubChem BioAssay, several laboratories
# Only some compounds are listed: those with a hit (about 2.2% of all), similar ones and a draw of the others.
# HUVEC tox IL1B – cytotoxicity in IL-1B stimulated HUVEC, primary screen, cytotoxicity control for IL-1B NFkB translocation project, imaging, Hoechst nuclear count, IL-1B stimulus | AID 845, 2007 | cell count reduction, % at 2 µM | HUVEC cell count loss | 94,000 tested, 0.41% active;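 active = cell count reduction more than 3 SD above the screen-wide mean, cut at about 70% in these data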
# Pyk2 oligo antag – antagonists of Pyk2 self-association, primary screen, Q293 cells, FERM NanoBiT luminescence, HTS. Protein-tyrosine kinase 2-beta (Homo sapiens), Q14289. stronger effect = lower value. z-score (the deposit names both 25 µM and 10 µM). 99,000 tested, 0.83% active;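 active = Z-score of -3 or lower, scaled per plate to the spread of control and sample wells; inactive = z-score above -3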;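 note: negative z-score means lost luminescence so less FERM oligomerization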
# IL1B NFkB pot – enhancers of NFkB p65 translocation in HUVEC – imaging, IL-1B stimulus, high-content imaging, primary screen; 94,000 tested, 0.3% active; activation, % at 2 µM; HUVEC IL-1B NFkB p65 nuclear translocation imaging; AID 819, 2007;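 active = activation above 40%, about the mean plus 3 SD, also judged a hit on visual image review; inconclusive = activation above 40% but not a hit on visual review; inactive = activation not above 40% and no visual hit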;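 note: percent activation is computed from the nuclear over cytoplasmic p65 intensity ratio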
# PLK1 PBD inh – Plk1 polo box domain binding inhibitors, primary screen, biochemical, fluorescence polarization. Serine/threonine-protein kinase PLK1 (Homo sapiens), P53350. Plk1 PBD phosphopeptide binding. inhibition, %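 (tested at about 20 µM)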. 97,000 tested, 0.13% active; in the data active = inhibition above about 34%, passing the limit was not always enough
# PLK1 kinase inh – human PLK1 kinase inhibitors, primary screen, biochemical, TR-FRET | recombinant PLK1 kinase, TR-FRET peptide phosphorylation | inhibition, % at 10 µM | 97,000 tested, 0.53% active | AID 619, 2007;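 active = inhibition of 50% or more in the single-concentration screen; inactive = inhibition below 50%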
# IL1B NFkB inh – inhibitors of IL-1B driven NFkB p65 nuclear import, primary screen, imaging, HUVEC, IL-1B stimulus, high-content imaging. 94,000 tested, 0.43% active. AID 796, 2007. inhibition, % at 2 µM. HUVEC IL-1B NFkB p65 nuclear translocation imaging;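 active = inhibition above about 30% together with a positive call from visual inspection of the well image, limit read from the data; inconclusive = inhibition above a set limit but visual check negative; inactive = inhibition not above a set limit, visual check negative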;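 note: nuclear over cytoplasmic p65 intensity ratio measured by imaging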
# A number is an active result; . = inactive; ? = inconclusive; / = no result shown.
SMILES,HUVEC tox IL1B,Pyk2 oligo antag,IL1B NFkB pot,PLK1 PBD inh,PLK1 kinase inh,IL1B NFkB inh
Cc1ccc2c(c1)[C@@H]1CN(C)CC[C@@H]1N2C(=O)Nc1cccc(C(F)(F)F)c1,.,.,.,.,.,.
CCC(=NCc1cccnc1)c1c(O)n(C2CCCCC2)c(=O)[nH]c1=O,.,-3.5,.,.,.,.
O=P(C(c1c[nH]c2ccccc12)N1CCOCC1)(N1CCOCC1)N1CCOCC1 (stereo not drawn),.,.,.,.,.,.
CC(=O)c1ccc2c(c1)C1C(Cl)C(Sc3ccccc3[N+](=O)[O-])CC1C(c1ccccc1[N+](=O)[O-])N2 (stereo not drawn),.,-3.4,?,.,.,.
Cc1nn(-c2ccccc2)c(Cl)c1C1C(C#N)=C(N)Oc2c1c(=O)oc1ccccc21 (stereo not drawn),/,-3.2,/,.,.,/
Cc1ccc(CS(=O)(=O)CCC(=O)N2CCC3(CC2)OCCO3)cc1,92,.,.,.,.,.
CN1C(=O)C(=Cc2ccccc2Oc2ccc(Cl)cc2)C(=O)N(C)C1=O,.,-3.9,.,.,.,.
CCC(=Nc1ccc(OC)cc1OC)c1c(O)n(C2CCCCC2)c(=O)[nH]c1=O,.,-3.4,.,.,.,.
Cc1cc(C)c(C(=O)CN2CCOCC2)c(C)c1,.,.,.,.,.,.
Cc1ccc2c(c1)CC1(CN2C)C(=O)NC(=O)N(C(C)C)C1=O (stereo not drawn),.,.,.,.,.,.
Cc1ccc2c(c1)CC1(CN2C)C(=O)NC(=O)N(CCC2=CCCCC2)C1=O (stereo not drawn),.,.,66,.,.,.
Cc1cccc(N2C(=O)NC(=O)/C(=C\c3cccn3-c3ccc(Cl)cc3)C2=O)c1,.,-3.4,.,.,.,.
Cc1ccc2c(c1)C1CN(C)CCC1N2C(=O)Nc1cccc(C(F)(F)F)c1 (stereo not drawn),.,.,.,.,.,30
O=C(Cn1cc(C(=O)c2ccccc2)c2ccccc21)NCc1ccco1,88,-3.2,.,.,.,93
Cc1ccc(CS(=O)(=O)Cc2ccc(C(=O)N3CCC4(CC3)OCCO4)o2)cc1,.,.,.,.,.,.
N#CC1=C(N)Oc2c(c(=O)oc3ccccc23)C1c1cccnc1 (stereo not drawn),/,.,/,/,/,/
COc1cc(C)c(CN2CCN(c3ccccc3)CC2)cc1C,.,.,.,.,.,.
Cc1sc2c(c1C)C(c1ccc(C(C)(C)C)cc1)=NCC(=O)N2CC(=O)Nc1nccs1,.,.,.,.,.,.
COc1ccc(-c2cc(C(F)(F)F)n3nc(C(=O)N4CCC5(CC4)OCCO5)cc3n2)cc1OC,89,.,.,.,.,.
O=C(Cc1ccccc1)OC(COCc1ccccc1)CN1CCOCC1 (stereo not drawn),.,.,.,.,.,.
CCCCn1c(O)c(/C=C/C=Nc2ccccc2)c(=O)[nH]c1=O,/,.,/,/,/,/
CC(=O)c1ccc2c(c1)C1C(Cl)C(Sc3ccccc3[N+](=O)[O-])CC1C(c1ccccc1)N2 (stereo not drawn),.,.,.,.,.,.
COc1ccc(Oc2cc(NC(=O)c3nn(C)cc3[N+](=O)[O-])cc([N+](=O)[O-])c2)cc1,.,-3.7,.,.,.,.
N=c1c[n+](CC23CC4CC(CC(C4)C2)C3)[n-]o1,.,.,.,.,.,.
CCS(=O)(=O)NCc1nnc2n1-c1ccc(Cl)cc1C(c1ccccc1)=NC2,/,.,/,/,/,/
O=C(c1ccccc1)c1cn(CC(=O)N2CCCc3ccccc32)c2ccccc12,.,.,.,.,.,.
CCCCn1c(O)c(C=NC2CCCCC2N)c(=O)[nH]c1=O (stereo not drawn),84,.,.,.,.,99
CN1CCC(n2nccc2N)CC1,.,.,.,.,.,36
COC(=O)C1CN(C#N)N(c2ccc(Cl)cc2)C12c1ccccc1-c1ccccc12 (stereo not drawn),.,.,.,.,.,65
